# Results taken from PubChem BioAssay.
# For some assays here: Entries with a potency or affinity are not part of this list. The source made the active and inactive calls.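 The calls were made as follows, unless noted: active = luciferase signal above three times the same-plate solvent-only control wells; inactive = the rest.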
# Key:
# [1] = differential killing of epithelial or mesenchymal cells, primary screen, imaging, PC-3E GFP, TEM4-18 mCherry, co-culture (AID 1345086;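 active = compounds killing one labelled cell type while sparing the other, by normalised counts and ratio limits, not self-fluorescent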;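 as to all read-outs here: cells exposed to compound for 72 h before imaging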;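 as to red/green cell ratio (normalised): normalised mesenchymal count divided by normalised epithelial count so high means epithelial killing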); details: imaging cell counts, at 1 µM; for red/green cell ratio (normalised): actives lie on both sides, counts scaled to control wells, 1 = unselective
# [2] = molecular target: Mitogen-activated protein kinase 7 (Homo sapiens) (UniProt Q13164); test: ERK5 transactivation activators in reporter cells, primary screen, cell-based, HTS (AID 1508626); details: HeLa Gal4-ERK5 transactivation, 18 h, at 5 µM, stronger effect = higher value;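 also: luciferase driven by Gal4-ERK5 fusion binding five Gal4 sites before minimal TATA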
# Chain of Mitogen-activated protein kinase 7 (Homo sapiens) (Q13164 whole entry, looked up, the tested form may be a part): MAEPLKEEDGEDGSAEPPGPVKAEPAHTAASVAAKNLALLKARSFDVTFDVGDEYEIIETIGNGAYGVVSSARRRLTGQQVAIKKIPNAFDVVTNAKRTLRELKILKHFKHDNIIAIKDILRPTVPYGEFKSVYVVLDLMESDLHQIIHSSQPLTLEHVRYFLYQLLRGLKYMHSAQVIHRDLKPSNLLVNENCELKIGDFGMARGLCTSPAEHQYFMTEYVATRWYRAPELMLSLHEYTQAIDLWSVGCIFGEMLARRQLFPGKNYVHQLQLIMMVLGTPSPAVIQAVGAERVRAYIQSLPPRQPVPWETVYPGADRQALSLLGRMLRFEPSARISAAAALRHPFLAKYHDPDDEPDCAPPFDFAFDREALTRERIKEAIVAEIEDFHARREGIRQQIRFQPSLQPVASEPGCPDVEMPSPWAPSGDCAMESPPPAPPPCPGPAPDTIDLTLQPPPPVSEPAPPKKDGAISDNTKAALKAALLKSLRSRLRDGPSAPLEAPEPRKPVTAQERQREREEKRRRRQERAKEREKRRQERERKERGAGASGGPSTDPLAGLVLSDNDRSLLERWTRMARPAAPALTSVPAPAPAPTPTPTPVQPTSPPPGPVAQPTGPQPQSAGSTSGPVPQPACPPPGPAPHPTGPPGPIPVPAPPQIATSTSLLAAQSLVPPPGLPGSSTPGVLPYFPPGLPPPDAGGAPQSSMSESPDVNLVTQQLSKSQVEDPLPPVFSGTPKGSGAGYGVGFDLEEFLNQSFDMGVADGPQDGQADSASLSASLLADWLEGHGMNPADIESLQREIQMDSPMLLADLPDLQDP
# [3] = polyglutamine-triggered caspase-3 activation inhibitors, cell-based (AID 1583); details: polyglutamine-induced caspase-3 activation, cell assay; stronger effect = higher value;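 tested at 10 µM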
# [4] = suppressors of polyQ aggregation in yeast, 75Q-TubU reporter (AID 1593); details: Yeast 75Q polyglutamine aggregation reporter
# [5] = rescue of polyQ-huntingtin neuronal dysfunction in worms, whole organism, C. elegans mechanosensory neurons, N-terminal huntingtin (AID 1599); details: touch response, stronger effect = higher value
# [6] = inhibitors of mitochondrial cytochrome c release, biochemical, purified mitochondria (AID 1603); details: stronger effect = lower value;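 also: mouse liver mitochondria challenged with calcium chloride; signal normalized to the plate average as 100%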
# [7] = inhibitors of polyQ protein aggregation (AID 1604); details: polyglutamine-induced protein aggregation inhibition assay; stronger effect = higher value; tested at 2.5 µM
# [8] = enhancers of glutamate uptake in motor neurons, MN-1 cell line (AID 1612); details: MN-1 motor neuron cells, stronger effect = higher value;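 also: tested at 1 µM final; 0% = mean of DMSO vehicle wells on each plate; positive means more glutamate uptake than control and negative means less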
# [9] = reducers of polyQ inclusions in PC12 cells, cell-based, NGF-treated PC12, GFPQ80 (AID 1614); details: PC12 NGF-treated GFP-polyQ80 inclusion reduction;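 also: lower means fewer inclusions and 0 means no inclusions at all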
# [10] = suppressors of polyglutamine aggregation in yeast, 75Q-TubH (AID 1616); details: S. cerevisiae 75Q-TubH polyglutamine aggregation suppression; stronger effect = higher value
# [11] = measured here: epithelial PC-3E GFP cell survival
# [12] = measured here: mesenchymal TEM4-18 mCherry cell survival
structure (smiles),measurement,setting,value
C=CC(C1=CC(=O)C=CC1=O)c1ccccc1 (stereo not drawn),red/green cell ratio (normalised),[1],0.88 (inactive)
same,normalised cell number,[1]; [11],1.13
same,normalised cell number,[1]; [12],1
same,luciferase signal,[2],64 AU (inactive)
O=C(NC1CCCCC1)NC1CCCCC1,red/green cell ratio (normalised),[1],0.92 (inactive)
same,normalised cell number,[1]; [11],1.15
same,normalised cell number,[1]; [12],1.06
same,luciferase signal,[2],60 AU (inactive)
CC(=O)O[C@H]1C[C@@H](OC(C)=O)C(C)(C)C2C[C@@H](O)[C@]3(C)C(CC[C@@]4(C)[C@H](c5ccoc5)OC(=O)[C@H]5O[C@]543)[C@]21C (stereo partly drawn),red/green cell ratio (normalised),[1],0.99 (inactive)
same,normalised cell number,[1]; [11],0.87
same,normalised cell number,[1]; [12],0.86
same,luciferase signal,[2],28 AU (inactive)
CC(=O)O[C@H]1CC[C@@]2(C)C(C[C@@H](OC(C)=O)[C@@]3(C)C4=CC(=O)O[C@@H](c5ccoc5)[C@]4(C)CCC23)C1(C)C (stereo partly drawn),red/green cell ratio (normalised),[1],0.88 (inactive)
same,normalised cell number,[1]; [11],0.93
same,normalised cell number,[1]; [12],0.82
same,luciferase signal,[2],28 AU (inactive)
O=C(O)/C=C/C=C/c1ccccc1,red/green cell ratio (normalised),[1],1.01 (inactive)
same,normalised cell number,[1]; [11],0.93
same,normalised cell number,[1]; [12],0.93
same,luciferase signal,[2],64 AU (inactive)
COc1ccc(-c2oc3cc(OC)c(OC)c(OC)c3c(=O)c2OC)cc1OC,red/green cell ratio (normalised),[1],1.2 (inactive)
same,normalised cell number,[1]; [11],0.9
same,normalised cell number,[1]; [12],1.08
same,luciferase signal,[2],32 AU (inactive)
CC1(C)CC[C@]2(C(=O)O)CC[C@]3(C)C(=CCC4[C@@]5(C)CC[C@@H](O)C(C)(C)C5CC[C@]43C)C2C1 (stereo partly drawn),red/green cell ratio (normalised),[1],1 (inactive)
same,normalised cell number,[1]; [11],0.94
same,normalised cell number,[1]; [12],0.95
same,luciferase signal,[2],16 AU (inactive)
COc1ccc2c(c1)O[C@H]1c3ccc(OC)cc3OC[C@@H]21,red/green cell ratio (normalised),[1],1.06 (inactive)
same,normalised cell number,[1]; [11],1
same,normalised cell number,[1]; [12],1.07
same,luciferase signal,[2],68 AU (inactive)
NC(Cc1ccc(F)cc1)C(=O)O (stereo not drawn),inhibition,[3],10.4%
same,score,[4],1.23
same,rescue above control,[5],3.95
same,cytochrome c release ratio,[6],0.78
same,inhibition of aggregation,[7],75%
same,glutamate uptake change,[8],15.5%
same,inclusion score,[9],2
same,aggregation suppression score,[10],1.47
same,red/green cell ratio (normalised),[1],0.96 (inactive)
same,normalised cell number,[1]; [11],0.88
same,normalised cell number,[1]; [12],0.84
same,luciferase signal,[2],100 AU (inactive)
COc1ccc(-c2coc3cc(O)ccc3c2=O)c(OC)c1,red/green cell ratio (normalised),[1],1.02 (inactive)
same,normalised cell number,[1]; [11],1.07
same,normalised cell number,[1]; [12],1.08
same,luciferase signal,[2],60 AU (inactive)
COc1ccc2c(c1)OCC(Cc1ccc(O)c(OC)c1)C2=O (stereo not drawn),red/green cell ratio (normalised),[1],0.93 (inactive)
same,normalised cell number,[1]; [11],1.04
same,normalised cell number,[1]; [12],0.96
same,luciferase signal,[2],84 AU (inactive)
O=c1cc(-c2ccccc2O)oc2cc(O)ccc12,red/green cell ratio (normalised),[1],1 (inactive)
same,normalised cell number,[1]; [11],0.97
same,normalised cell number,[1]; [12],0.97
same,luciferase signal,[2],112 AU (inactive)
COC1=CC(=O)C(O)=C/C1=C\C=C\c1ccccc1,red/green cell ratio (normalised),[1],1.11 (inactive)
same,normalised cell number,[1]; [11],0.95
same,normalised cell number,[1]; [12],1.06
same,luciferase signal,[2],12 AU (inactive)
O=c1cc(-c2ccccc2)oc2cccc(O)c12,red/green cell ratio (normalised),[1],0.94 (inactive)
same,normalised cell number,[1]; [11],1.1
same,normalised cell number,[1]; [12],1.03
same,luciferase signal,[2],104 AU (inactive)
COc1cc2oc3cc(OC)c(OC)c(CC=C(C)C)c3c(=O)c2c(O)c1CC=C(C)C,red/green cell ratio (normalised),[1],0.97 (inactive)
same,normalised cell number,[1]; [11],1
same,normalised cell number,[1]; [12],0.97
same,luciferase signal,[2],72 AU (inactive)
